Inconclusive results are not listed. Activity calls are given as the source filed them. Unless noted, calls follow the shape of the dose curve; as a rule, active = well fitted cell-killing curve with a large enough effect in the repeat runs; inconclusive = weak or mixed curves, or effect the other way; inactive = flat fitted curve, though single readings scatter. Starred links: 1 amine or outer side, 2 acyl side, 3 side chain; linkers in the order of their positions; H or OH if unused. Positions of bridges follow the written chain, without caps; N, C: chain ends. Non-standard residues stand in square brackets, D forms with d. Residues, ends and D or L forms follow the SMILES beside them. *: point of attachment. X5 = NC1=N[C@@H]([C@H](N[*:1])C(=O)[*:2])C[C@H](O)N1; ΔAla(Z-3-ureido) = NC(=O)N/C=C(\N)C(=O)O; β3hOrn = NCCC[C@H](N)CC(=O)*; Orn = NCCC[C@H](N)C(=O)O; Dap = NC[C@H](N)C(=O)O; Mpa = O=C(O)CCS
Tested on: not listed separately
Assay: qHTS assay to identify small molecule that activate the aryl hydrocarbon receptor (AhR) signaling pathway - cell viability counter screen (AID 743086);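 also: HepG2 liver cells carrying the AhR DRE luciferase reporter; nearly all actives have a fitted effect of over 45% in size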
Conditions: HepG2-AhR-luc viability, CellTiter-Fluor, 24 h; series mostly up to 70.3 µM; viability change, negative = cytotoxic: at the top concentration
How it was run: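 HepG2-AhR-luc (HG2L7.5c1) cells, 4000/well, treated 24 h at 37 C with compound; viability measured as CellTiter-Fluor fluorescence after 30 min in the same wells as the luciferase read.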
% is scaled to controls: 0 for no effect and ±100 for the full control effect.

Structure (SMILES)	viability change, negative = cytotoxic
CC(=O)O[C@H]1CC[C@@]2(C)C(=CC[C@@H]3[C@@H]2CC[C@]2(C)C(c4cccnc4)=CC[C@@H]32)C1	5.32% (inactive)
CC(=O)[C@@]1(O)CC[C@H]2[C@@H]3C=C(Cl)C4=CC(=O)[C@@H]5C[C@@H]5[C@]4(C)[C@H]3CC[C@@]21C	6.92% (inactive)
CCCCC(F)(F)[C@@]1(O)CC[C@H]2[C@@H](CC(=O)[C@@H]2CCCCCCC(=O)O)O1	-20.5% (inactive)
CCCCCCCCCCCCCCCC(=O)O[C@@H]1CC(C)=C(/C=C/C(C)=C/C=C/C(C)=C/C=C/C=C(C)/C=C/C=C(C)/C=C/C2=C(C)C[C@@H](OC(=O)CCCCCCCCCCCCCCC)CC2(C)C)C(C)(C)C1	-0.871% (inactive)
O=C(CCCN1CCC(n2c(=S)[nH]c3ccccc32)CC1)c1ccc(F)cc1	-15.4% (inactive)
CN1CCN(C2=Nc3ccccc3Cc3ccccc32)CC1	-13.4% (inactive)
C[C@@H]1C/C=C/C=C/C=C/C=C/[C@H](O[C@@H]2O[C@H](C)[C@@H](O)[C@H](N)[C@@H]2O)C[C@@H]2O[C@](O)(C[C@@H](O)C[C@H]3O[C@@H]3/C=C/C(=O)O1)C[C@H](O)[C@H]2C(=O)O	-4.01% (inactive)
O=C(O[C@H]1CN2CCC1CC2)N1CCc2ccccc2[C@@H]1c1ccccc1	-29.6% (inactive)
CC(CC(c1ccccc1)c1ccccc1)NC(C)(C)C (stereo not drawn)	-10.2% (inactive)
O=C(OCCO)c1ccccc1O	-14.9% (inactive)
CCOc1ccc(N=C(C)Nc2ccc(OCC)cc2)cc1	-11.1% (inactive)
NCCCNCCCCNC(=O)C(O)NC(=O)CCCCCCN=C(N)N (stereo not drawn)	11.9% (inactive)
CN(C)CCOc1ccccc1Cc1ccccc1 (tested in a mixture with another compound)	-6.98% (inactive)
CCCCCCCN(CC)CCCC(O)c1ccc(NS(C)(=O)=O)cc1 (stereo not drawn)	2.41% (inactive)
CCOC(=O)[C@H](CCc1ccccc1)N[C@@H](C)C(=O)N1CC2(C[C@H]1C(=O)O)SCCS2	-0.916% (inactive)
COc1ccc(CCNC[C@H](O)c2ccc(O)cc2)cc1OC	-14.5% (inactive)
CC#CCC(C)[C@H](O)/C=C/[C@@H]1[C@H]2C/C(=C/CCCC(=O)O)C[C@H]2C[C@H]1O (stereo partly drawn)	-2.47% (inactive)
CCC(=O)OCC(=O)[C@@]1(OC(=O)CC)[C@@H](C)C[C@H]2[C@@H]3CCC4=CC(=O)C=C[C@]4(C)[C@@]3(F)[C@@H](O)C[C@@]21C	0.559% (inactive)
C/C=C(/CC[C@@H](C)[C@H]1CC[C@H]2C3=CC[C@H]4[C@H](C)[C@@H](O)CC[C@]4(C)[C@H]3CC[C@]12C)C(C)C	7.95% (inactive)
CCCCOC(=O)C(=O)Nc1cccc(-c2nn[nH]n2)c1	-0.544% (inactive)
NCCC(=O)[N-][C@@H](Cc1cnc[nH]1)C(=O)O.[Zn]	-19.5% (inactive)
COc1ccc(CNCC(O)COc2ccc3[nH]c(=O)ccc3c2)cc1OC (stereo not drawn)	-24.8% (inactive)
c1cnc2cc3c(cc2n1)[C@@H]1CNC[C@H]3C1	-21% (inactive)
CCC(=O)OCC(=O)[C@@]1(OC(=O)CC)[C@H](C)C[C@H]2[C@@H]3CCC4=CC(=O)C=C[C@]4(C)[C@@]3(F)[C@@H](O)C[C@@]21C	-2.69% (inactive)
NCCC[C@H](N)CC(=O)N[C@H]1CNC(=O)[C@H]([C@H]2C[C@H](O)NC(N)=N2)NC(=O)/C(=C/NC(N)=O)NC(=O)[C@H](CO)NC(=O)[C@H](CO)NC1=O (β3hOrn-[Dap]SS[ΔAla(Z-3-ureido)][X5]; lactam 1-C)	0.0104% (inactive)
CC(=O)[C@@]1(O)CC[C@H]2[C@@H]3C=C(Cl)C4=CC(=O)CC[C@]4(C)[C@H]3CC[C@@]21C	3.56% (inactive)

Molecular target: Peroxisome proliferator-activated receptor gamma (Homo sapiens) (UniProt P37231)
Assay: qHTS assay to identify small molecule agonists of the peroxisome proliferator-activated receptor gamma (PPARg) signaling pathway (AID 743094; active = well fitted activation curve with a large enough effect in the signal ratio in the repeat runs, not every such curve was filed as active; the % refers to the signal ratio)
Conditions: HEK293H PPARg-UAS-bla, beta-lactamase FRET ratio, 17 h; series mostly up to 57 µM; activation: at the top concentration
How it was run: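 Reporter activation was scored by fluorescence of cleaved LiveBLAzer B/G substrate (1 h, room temperature) in PPARg-bla HEK293H cells previously treated 17 h at 37C with DMSO-dissolved compounds.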

Sequence of Peroxisome proliferator-activated receptor gamma (Homo sapiens) (P37231 whole entry, looked up): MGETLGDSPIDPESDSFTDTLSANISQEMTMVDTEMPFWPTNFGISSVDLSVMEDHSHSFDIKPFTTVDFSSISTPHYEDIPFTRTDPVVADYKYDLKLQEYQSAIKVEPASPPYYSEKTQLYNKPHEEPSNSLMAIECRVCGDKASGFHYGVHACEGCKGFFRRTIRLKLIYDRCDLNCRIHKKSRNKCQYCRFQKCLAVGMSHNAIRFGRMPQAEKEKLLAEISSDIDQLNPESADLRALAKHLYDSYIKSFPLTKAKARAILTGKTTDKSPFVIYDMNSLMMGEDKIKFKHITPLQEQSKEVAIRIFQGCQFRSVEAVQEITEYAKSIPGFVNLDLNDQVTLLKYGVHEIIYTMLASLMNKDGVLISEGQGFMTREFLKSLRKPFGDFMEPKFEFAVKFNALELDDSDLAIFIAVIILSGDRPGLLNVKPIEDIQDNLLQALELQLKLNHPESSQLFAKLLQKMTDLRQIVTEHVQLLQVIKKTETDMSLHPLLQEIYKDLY

Structure (SMILES)	activation
CC(=O)O[C@H]1CC[C@@]2(C)C(=CC[C@@H]3[C@@H]2CC[C@]2(C)C(c4cccnc4)=CC[C@@H]32)C1	-4.13% (inactive)
CC(=O)[C@@]1(O)CC[C@H]2[C@@H]3C=C(Cl)C4=CC(=O)[C@@H]5C[C@@H]5[C@]4(C)[C@H]3CC[C@@]21C	-1.15% (inactive)
CCCCCCCCCCCCCCCC(=O)O[C@@H]1CC(C)=C(/C=C/C(C)=C/C=C/C(C)=C/C=C/C=C(C)/C=C/C=C(C)/C=C/C2=C(C)C[C@@H](OC(=O)CCCCCCCCCCCCCCC)CC2(C)C)C(C)(C)C1	-0.596% (inactive)
C[C@@H]1C/C=C/C=C/C=C/C=C/[C@H](O[C@@H]2O[C@H](C)[C@@H](O)[C@H](N)[C@@H]2O)C[C@@H]2O[C@](O)(C[C@@H](O)C[C@H]3O[C@@H]3/C=C/C(=O)O1)C[C@H](O)[C@H]2C(=O)O	0.561% (inactive)
CC(CC(c1ccccc1)c1ccccc1)NC(C)(C)C (stereo not drawn)	-8.66% (inactive)
O=C(OCCO)c1ccccc1O	-0.472% (inactive)
c1ccc2c(c1)Sc1ccccc1N2CCN1CCCC1	-7.82% (inactive)
NCCCNCCCCNC(=O)C(O)NC(=O)CCCCCCN=C(N)N (stereo not drawn)	-4.14% (inactive)
CCOc1ccc(C[C@H]2NC(=O)CCSSC[C@@H](C(=O)N3CCC[C@H]3C(=O)N[C@@H](CCCN)C(=O)NCC(N)=O)NC(=O)[C@H](CC(N)=O)NC(=O)[C@H]([C@@H](C)O)NC(=O)[C@H]([C@@H](C)CC)NC2=O)cc1 ([Mpa][dY](Et)ITNCP[Orn]G-NH2; disulfide 1-6)	0.149% (inactive)
CCOC(=O)[C@H](CCc1ccccc1)N[C@@H](C)C(=O)N1CC2(C[C@H]1C(=O)O)SCCS2	1.19% (inactive)
COc1ccc(CCNC[C@H](O)c2ccc(O)cc2)cc1OC	0.651% (inactive)
CC#CCC(C)[C@H](O)/C=C/[C@@H]1[C@H]2C/C(=C/CCCC(=O)O)C[C@H]2C[C@H]1O (stereo partly drawn)	3.04% (inactive)
CCC(=O)OCC(=O)[C@@]1(OC(=O)CC)[C@@H](C)C[C@H]2[C@@H]3CCC4=CC(=O)C=C[C@]4(C)[C@@]3(F)[C@@H](O)C[C@@]21C	-0.596% (inactive)
C/C=C(/CC[C@@H](C)[C@H]1CC[C@H]2C3=CC[C@H]4[C@H](C)[C@@H](O)CC[C@]4(C)[C@H]3CC[C@]12C)C(C)C	-3.6% (inactive)
C=C[C@]1(C)C[C@@H](OC(=O)CSCCN(CC)CC)[C@]2(C)[C@H](C)CC[C@]3(CCC(=O)[C@H]32)[C@@H](C)[C@@H]1O	-2.75% (inactive)
CCOC(=O)Cc1cccc(-c2cc(CCCCCCc3ccc(O[C@H]4O[C@H](COC(C)=O)[C@@H](OC(C)=O)[C@H](OC(C)=O)[C@@H]4OC(C)=O)c(-c4cccc(CC(=O)OCC)c4)c3)ccc2O[C@H]2O[C@H](COC(C)=O)[C@@H](OC(C)=O)[C@H](OC(C)=O)[C@@H]2OC(C)=O)c1	-2.12% (inactive)
CCCCOC(=O)C(=O)Nc1cccc(-c2nn[nH]n2)c1	-2.18% (inactive)
CC(CN1c2ccccc2Sc2ccc(S(=O)(=O)N(C)C)cc21)N(C)C (stereo not drawn)	-5.49% (inactive)
COc1ccc(CNCC(O)COc2ccc3[nH]c(=O)ccc3c2)cc1OC (stereo not drawn)	1.33% (inactive)
c1cnc2cc3c(cc2n1)[C@@H]1CNC[C@H]3C1	-6.63% (inactive)
CCC(=O)OCC(=O)[C@@]1(OC(=O)CC)[C@H](C)C[C@H]2[C@@H]3CCC4=CC(=O)C=C[C@]4(C)[C@@]3(F)[C@@H](O)C[C@@]21C	-8.08% (inactive)
NCCC[C@H](N)CC(=O)N[C@H]1CNC(=O)[C@H]([C@H]2C[C@H](O)NC(N)=N2)NC(=O)/C(=C/NC(N)=O)NC(=O)[C@H](CO)NC(=O)[C@H](CO)NC1=O (β3hOrn-[Dap]SS[ΔAla(Z-3-ureido)][X5]; lactam 1-C)	-0.729% (inactive)
